Inconclusive results are not listed. The source made the active and inactive calls. Rule for the calls, unless noted: active = hit-call score of the fitted dose curve at least 0.9, where 1 is the maximum; inactive = score below 0.9.
How the values were obtained:
[1] = APR_HepG2_CellCycleArrest_24hr: Apredica 24-hour HepG2 Assay for Cell Cycle Arrest (AID 2282905); conditions: imaging, actives raise or lower the signal;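 note: cell cycle arrest scored as ratio of 2N to 4N nuclear DNA content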
Method in brief: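 Step one: dose HepG2 with test compounds, 0.39–200 uM, 0.5% DMSO, 24 hr. Step two: fix, permeabilize, stain nuclei with Hoechst 33342. Step three: image six fields per well at 20x, quantify DNA content, fit bidirectionally relative to DMSO.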

[2] = APR_HepG2_NuclearSize_24hr: Apredica 24-hour HepG2 Assay for Nuclear Size (AID 2282907); conditions: high-content imaging, actives raise or lower the signal
Method in brief: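 After fixation and permeabilization, 24-hr-treated HepG2 cells were stained with Hoechst 33342 and imaged on an ArrayScan (20x). Doses spanned 0.39–200 uM in duplicate. Nuclear diameter changes in either direction were fitted relative to 0.5% DMSO controls.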

[3] = APR_HepG2_CellLoss_24hr: Apredica 24-hour HepG2 Assay for Cell Loss (AID 2282908); conditions: high-content imaging
Method in brief: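 Duplicate wells received compound at ten concentrations (0.39–200 uM; final DMSO 0.5% v/v). After fixation with formaldehyde, nuclei stained with Hoechst 33342 were imaged at 20x. Loss or gain of cell count was fitted relative to DMSO controls.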

[4] = APR_HepG2_MicrotubuleCSK_24hr: Apredica 24-hour HepG2 Assay for Microtubule CSK Stabilty (AID 2282909); conditions: HepG2 microtubule cytoskeleton imaging, actives raise or lower the signal
Method in brief: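 Microtubule stability is scored from tubulin immunofluorescence in fixed HepG2 cells imaged at 20x. Cells receive ten compound concentrations up to 200 uM for 24 h; taxol and DMSO serve as positive and negative controls.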

[5] = APR_HepG2_MitoticArrest_24hr: Apredica 24-hour HepG2 Assay for Mitotic Arrest (AID 2282910); conditions: high-content imaging, actives raise or lower the signal
Method in brief: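 Treatment lasted 24 hr in the human HepG2 line at 0.39–200 uM, solvent held at 0.5% DMSO. Fixed cells were stained with Hoechst 33342 and anti-phospho-histone H3, imaged at 20x, and analysed by gain- or loss-of-signal fitting against DMSO.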

[6] = APR_HepG2_MitoMembPot_24hr: Apredica 24-hour HepG2 Assay for Mitochondrial Membrane Potential (AID 2282911); conditions: imaging, actives raise or lower the signal
Method in brief: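 Mitochondrial membrane potential imaged via MitoTracker Red CMXRos (250 nM, 30 min pre-fixation) in fixed HepG2 cells with Hoechst nuclear identification. Ten concentrations 0.39–200 uM, 24 h treatment, 0.5% DMSO; CCCP as positive control.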

[7] = APR_HepG2_MitoMass_24hr: Apredica 24-hour HepG2 Assay for Mitochondrial Mass (AID 2282912); conditions: high-content imaging, actives raise or lower the signal
Method in brief: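 Readout: fluorescence of MitoTracker Red CMXRos (250 nM, added 30 min pre-fixation) in fixed HepG2 cells imaged by HCS. Exposure lasted 24 hr at 0.39–200 uM; increases and decreases were both fitted relative to DMSO.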

[8] = APR_HepG2_p53Act_24hr: Apredica 24-hour HepG2 Assay for p53 Activation (AID 2282913); conditions: high-content imaging, actives raise or lower the signal;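 note: p53 protein immunofluorescence averaged per cell in HepG2 with Hoechst nuclei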
Method in brief: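 Fluorescence imaging of formaldehyde-fixed HepG2 cells labelled for p53 and with Hoechst, 24 h after dosing (0.39–200 uM, duplicate wells, 0.5% v/v DMSO). Signal fitted in both directions relative to DMSO.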

[9] = APR_HepG2_CellCycleArrest_72hr: Apredica 72-hour HepG2 Assay for Cell Cycle Arrest (AID 2282914); conditions: high-content imaging, actives raise or lower the signal
Method in brief: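 Read-out: nuclear DNA content from Hoechst 33342 high-content imaging (20x, six fields/well) after 3.7% formaldehyde fixation, fitted bidirectionally against DMSO. Treatment was 72 h in HepG2, ten concentrations 0.39–200 uM, duplicate, 0.5% DMSO.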

[10] = APR_HepG2_CellLoss_72hr: Apredica 72-hour HepG2 Assay for Cell Loss (AID 2282915); conditions: high-content imaging
Method in brief: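 HepG2 cells were exposed for 72 hr to compounds at 0.39–200 uM (ten concentrations, duplicate) in 0.5% v/v final DMSO. Nuclei were stained with Hoechst 33342 after 3.7% formaldehyde fixation, imaged at 20x, and counted; fits bidirectional versus DMSO.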

[11] = APR_HepG2_P-H2AX_72hr: Apredica 72-hour HepG2 Assay for H2AX Phosphorylation (AID 2282916); conditions: imaging, actives raise or lower the signal;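 note: phospho-histone H2A.x immunostain intensity per cell marking DNA damage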
Method in brief: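 Phospho-H2A.x imaging endpoint in HepG2 after 72 hr compound exposure (0.39–200 uM, duplicate wells). Activity derived by bidirectional curve fitting with DMSO as baseline.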

[12] = APR_HepG2_MitoMembPot_72hr: Apredica 72-hour HepG2 Assay for Mitochondrial Membrane Potential (AID 2282917); conditions: imaging, actives raise or lower the signal
Method in brief: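 HepG2 cells exposed 72 h to compounds at 0.39–200 uM (0.5% v/v DMSO, duplicates); MitoTracker Red CMXRos 250 nM loaded 30 min before 3.7% formaldehyde fixation, imaged by HCS fluorescence. Bidirectional fit versus DMSO.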

[13] = APR_HepG2_MitoticArrest_72hr: Apredica 72-hour HepG2 Assay for Mitotic Arrest (AID 2282918); conditions: high-content imaging, actives raise or lower the signal
Method in brief: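 High-content imaging of fixed human HepG2 cells after 72 h compound exposure (0.39–200 uM, duplicates, 0.5% DMSO); mitotic arrest scored from phospho-histone H3 and nuclear Hoechst staining relative to DMSO.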

[14] = APR_HepG2_MicrotubuleCSK_72hr: Apredica 72-hour HepG2 Assay for Microtubule CSK Stabilty (AID 2282919); conditions: HepG2 microtubule cytoskeleton, high-content imaging, actives raise or lower the signal
Method in brief: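 Ten-point dosing (0.39–200 uM, 0.5% DMSO) of HepG2 for 72 hr, with taxol as the cytoskeletal positive control. The cells were formaldehyde-fixed and then stained with alpha-tubulin/Cy5 and Hoechst. Imaging at 20x used a −2 um Z offset for tubulin.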

[15] = APR_HepG2_P-H2AX_24hr: Apredica 24-hour HepG2 Assay for H2AX Phosphorylation (AID 2282920); conditions: high-content imaging, actives raise or lower the signal
Method in brief: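 High-content imaging of phospho-histone H2A.x immunofluorescence, nuclei counterstained with Hoechst 33342, in fixed HepG2 cells. Compounds ran 0.39–200 uM in duplicate for 24 h, final DMSO 0.5%. Signal change fitted both directions against DMSO.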

[16] = APR_HepG2_StressKinase_72hr: Apredica 72-hour HepG2 Assay for Stress Kinase (AID 2282921); conditions: HepG2 stress kinase (phospho-c-Jun) imaging, actives raise or lower the signal
Method in brief: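 Stress kinase signal reflects nuclear phospho-c-Jun staining in fixed, permeabilized cells exposed 72 h to compound at 0.39–200 uM; DMSO-normalized, fitted for increases or decreases.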

[17] = APR_HepG2_StressKinase_24hr: Apredica 24-hour HepG2 Assay for Stress Kinase (AID 2282922); conditions: HepG2 stress kinase (phospho-c-Jun) imaging, actives raise or lower the signal
Method in brief: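 After 24 hr compound treatment (up to 200 uM, final DMSO 0.5% v/v), HepG2 cells are fixed and multiplex-labeled; phospho-c-Jun intensity is captured by high-content fluorescence imaging and analyzed relative to DMSO.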

[18] = APR_HepG2_p53Act_72hr: Apredica 72-hour HepG2 Assay for p53 Activation (AID 2282923); conditions: high-content imaging, actives raise or lower the signal;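 note: average cellular p53 protein immunofluorescence intensity in HepG2 cells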
Method in brief: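 Fixed-cell p53 staining (sheep primary, Cy5 secondary) measured by fluorescence imaging following 72 hr treatment at 0.39–200 uM in 0.5% DMSO; DMSO served as negative control and baseline.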

[19] = APR_HepG2_MitoMass_72hr: Apredica 72-hour HepG2 Assay for Mitochondrial Mass (AID 2282924); conditions: high-content imaging, actives raise or lower the signal;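 note: MitoTracker Red CMXRos stain intensity per cell imaged as mitochondrial mass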
Method in brief: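 Steps: treat HepG2 72 hr (0.39–200 uM, duplicate wells); load MitoTracker Red CMXRos, 250 nM, 30 min; fix with 3.7% formaldehyde, permeabilise with 0.5% Triton X-100; capture images, nuclei via Hoechst 33342; fit bidirectionally against DMSO.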

[20] = ACEA_ER_80hr: ACEA Biosciences xCELLigence Real-Time Cell Analysis on Estrogen Receptor Agonism for Proliferation (AID 2282667; active = hit-call score of the fitted dose curve at least 0.9, where 1 is the maximum); conditions: T47D proliferation, impedance (xCELLigence), 80 h
Method in brief: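 Real-time impedance growth kinetics of human T-47D breast cells read 80 h after dosing, gain-of-signal fitted relative to DMSO. Compounds: 1:4 serial series, top final concentration 100 uM, n = 2.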

Measured: outcome

CCCCN(CCCC)CCCC
not listed: [20]
inactive: all other assays above

CN1CCCC1=O
not listed: [1]
inactive: all other assays above

Cc1ccc2ncccc2c1
not listed: [1] | [12]
inactive: all other assays above
